# Out of some 39,000 compounds screened, about 3,300 (8.5%) were called active. Shown is part of a subset that was picked to be rich in actives.
# System: HepG2
# Assay: cytotoxicity call (relative viability < 0.9)
# Details: 10 µM
row,Compound,cytotoxicity call
1,C[C@@H]1CN([C@H](C)CO)C(=O)c2c(c3ccccc3n2C)-c2ccccc2CO[C@@H]1CN(C)C(=O)Nc1ccc(-c2ccccc2)cc1,inactive
2,Cn1cnc(S(=O)(=O)N[C@@H]2CC[C@H](CC(=O)NCC3CC3)O[C@H]2CO)c1,inactive
3,NC(=O)CSc1nnnn1-c1cccc(O)c1,inactive
4,C[C@@H]1CN([C@H](C)CO)C(=O)c2cc(NS(=O)(=O)c3ccc(Cl)cc3)ccc2O[C@@H](C)CCCCO[C@H]1CN(C)S(=O)(=O)c1ccccc1,active
5,O=C(C[C@H]1CC[C@H]2[C@@H](COC[C@@H](O)CN2C(=O)Nc2ccc(F)cc2)O1)NCCCN1CCOCC1,inactive
6,C[C@@H]1CCCCO[C@@H](CN(C)C(=O)Nc2ccc3c(c2)OCO3)[C@@H](C)CN([C@H](C)CO)C(=O)c2cc(NS(=O)(=O)c3ccc(F)cc3)ccc2O1,inactive
7,COCC(=O)N1CC(=O)N2[C@H](C1)[C@@H](c1ccc(C#Cc3cccnc3)cc1)[C@@H]2CO,inactive
8,COCCOC(=O)N1C(=O)[C@@]2(c3ccccc31)[C@H](C(=O)Nc1nc3ccccc3s1)[C@H]1C(=O)O[C@H](c3ccccc3)[C@H](c3ccccc3)N1[C@@H]2c1ccc(OCCO)cc1,inactive
9,O=C(CO)c1ccccc1,inactive
10,Cn1c(=O)c2c(nc(N(CCO)CCO)n2Cc2ccc(F)cc2)n(C)c1=O,inactive
11,C[C@@H]1CN([C@H](C)CO)C(=O)Cc2cc(NC(=O)C3CC3)ccc2O[C@@H]1CN(C)Cc1ccc(Oc2ccccc2)cc1,active
12,C[C@@H]1CN([C@@H](C)CO)C(=O)c2cc(NC(=O)CCC(F)(F)F)ccc2O[C@@H]1CN(C)Cc1ccc(-c2ccccc2)cc1,inactive
13,O=C(C[C@@H]1CC=CCC[C@@H](Cc2ccc(F)cc2)C(=O)OCCNC1=O)N[C@@H](CO)Cc1ccccc1,inactive
14,C[C@@H]1CN([C@@H](C)CO)C(=O)c2cc(C#Cc3ccncc3)cnc2O[C@@H]1CN(C)S(=O)(=O)c1ccccc1F,inactive
15,C[C@@H]1CN([C@@H](C)CO)C(=O)c2cc(-c3ccc(C#N)cc3)cnc2O[C@H]1CN(C)C(=O)Nc1ccc(C(F)(F)F)cc1,inactive
16,O=C(C[C@@H]1CC[C@H]2[C@@H](COC[C@@H](O)CN2S(=O)(=O)c2cccc(Cl)c2)O1)NC1Cc2ccccc2C1,inactive
17,C[C@H](CO)N1C[C@H](C)[C@@H](CN(C)CC2CCCCC2)Oc2ccc(NC(=O)Cc3cn(C)c4ccccc34)cc2CC1=O,inactive
18,COCC(=O)Nc1ccc2c(c1)OC[C@H](C)N(C(=O)Cc1cccnc1)C[C@H](C)[C@@H](OC)CN(C)C2=O,inactive
19,COCC(=O)N1C[C@H](C)[C@H](OC)CN(C)C(=O)c2ccc(NC(=O)c3ccc(OC)cc3)cc2OC[C@@H]1C,inactive
20,CCCCCCCCCCCCCCCc1cccc(OCC)c1C(=O)Nc1ccc(Cl)c(C(F)(F)F)c1,inactive
21,O=C(C[C@H]1C[C@@H]2c3cc(NC(=O)Nc4ccc(C(F)(F)F)cc4)ccc3O[C@@H]2[C@H](CO)O1)NCc1ccc(Cl)cc1,inactive
22,C[C@H](CO)N1C[C@H](C)[C@@H](CN(C)CC2CCCCC2)Oc2c(NC(=O)Nc3ccc(C(F)(F)F)cc3)cccc2C1=O,inactive

row,Compound,cytotoxicity call
1,NC[C@@](O)(c1ccc(Cl)cc1)c1ccc(-c2cn[nH]c2)cc1,active
2,COC1=CC(=O)c2ccccc2C1=O,inactive
3,COc1ccccc1-c1cnc2c(c1)C(=O)N([C@H](C)CO)C[C@H](C)[C@H](CN(C)C(=O)c1cccnc1)O2,inactive
4,CCCNC(=O)Cn1c(=O)n(C)c2ccccc21,inactive
5,C[C@H]1CN([C@@H](C)CO)C(=O)c2cccc(NC(=O)c3nc4ccccc4s3)c2O[C@@H]1CN(C)Cc1ccc(Oc2ccccc2)cc1,inactive
6,CC1(N)CCN(c2cccnc2NC(=O)c2nc(-c3ncccc3C(F)(F)F)cnc2N)CC1,inactive
7,COc1cccc(NC(=O)N(C)C[C@H]2Oc3cc(C#Cc4ccncc4)ccc3S(=O)(=O)N([C@@H](C)CO)C[C@H]2C)c1,active
8,C[C@@H]1CCCCO[C@H](CN(C)Cc2ccc(C(=O)Nc3ccccc3N)cc2)[C@@H](C)CN([C@H](C)CO)C(=O)c2cc(N(C)C)ccc2O1,inactive
9,C[C@H](CO)N1C[C@H](C)[C@H](CN(C)Cc2ccc(Oc3ccccc3)cc2)Oc2ccc(NC(=O)CCCCCC(=O)Nc3ccccc3N)cc2CC1=O,inactive
10,C[C@@H]1CN([C@@H](C)CO)C(=O)c2cc(NC(=O)Nc3cccc4ccccc34)ccc2O[C@H]1CN(C)Cc1ccc2c(c1)OCO2,inactive
11,Nc1cccc(O)c1,inactive
12,COc1ccc(S(=O)(=O)Nc2ccc3c(c2)C(=O)N([C@@H](C)CO)C[C@@H](C)[C@@H](CN(C)S(=O)(=O)c2ccc(Cl)cc2)OCCCC[C@H](C)O3)cc1,inactive
13,C[C@@H]1CN([C@@H](C)CO)S(=O)(=O)c2ccc(C#Cc3ccc(F)cc3)cc2O[C@H]1CN(C)S(=O)(=O)c1cn(C)cn1,inactive
14,COc1ccc(S(=O)(=O)Nc2ccc3c(c2)C(=O)N([C@@H](C)CO)C[C@@H](C)[C@H](CN(C)S(=O)(=O)c2ccccc2)O3)cc1,inactive
15,OC[C@H]1O[C@@H](O[C@H]2[C@H](O)[C@@H](O)[C@@H](O)O[C@@H]2CO)[C@H](O)[C@@H](O)[C@@H]1O,inactive
16,O=C(C[C@H]1C=C[C@@H](NC(=O)c2cccnc2)[C@@H](CO)O1)NCCN1CCCCC1,inactive
17,CCN(CC)CCOC(=O)C(Cc1cccc2ccccc12)CC1CCCO1.O=C(O)C(=O)O (centres undefined),active
18,Cc1cc(NC(=O)CSc2nnc[nH]2)no1,inactive
19,C[C@@H]1CCCCO[C@H](CN(C)Cc2ccc(C(F)(F)F)cc2)[C@H](C)CN([C@H](C)CO)C(=O)c2cc(NC(=O)Nc3ccc4c(c3)OCO4)ccc2O1,active
20,Cc1noc(C)c1S(=O)(=O)N(C)C[C@H]1Oc2ccc(NC(=O)C3CC3)cc2CC(=O)N([C@@H](C)CO)C[C@@H]1C,inactive
21,COc1ccccc1-c1cccc(-c2nc(C(=O)N3CCCCC3)cc3c2[C@@H](CCO)N([S@](=O)C(C)(C)C)C3)c1,inactive
22,Fc1cccc2c(Cl)ccnc12,inactive

row,Compound,cytotoxicity call
1,COc1ccc(NC(=O)Nc2ccc3c(c2)CC(=O)N([C@@H](C)CO)C[C@@H](C)[C@@H](CN(C)Cc2ccc(Oc4ccccc4)cc2)O3)cc1,active
2,CN1C(=O)c2cc(NC(=O)c3ccc(F)cc3)ccc2OC[C@@H]2O[C@H](CC(=O)N3CCOCC3)CC[C@@H]21,inactive
3,C[C@@H]1CCCCO[C@H](CN(C)C(=O)Nc2ccc(C(F)(F)F)cc2)[C@@H](C)CN([C@@H](C)CO)C(=O)c2cc(NS(=O)(=O)c3ccccc3)ccc2O1,inactive
4,C[C@@H]1CN([C@@H](C)CO)S(=O)(=O)c2ccc(C#Cc3ccncc3)cc2O[C@H]1CN(C)C(=O)C1CCOCC1,active
5,COc1ccc(CN(C)C[C@H]2OCCCC[C@H](C)Oc3ccc(NC(=O)NC4CCCCC4)cc3C(=O)N([C@@H](C)CO)C[C@@H]2C)cc1,inactive
6,CN(C)c1nc2ncnc(N)c2[nH]1,inactive
7,C[C@@H]1CN([C@@H](C)CO)C(=O)Cc2cc(NC(=O)Nc3ccc(C(F)(F)F)cc3)ccc2O[C@H]1CN(C)Cc1ccc(C(F)(F)F)cc1,active
8,Cl.N=C(N)n1cccn1,inactive
9,COc1ccc(NC(=O)N(C)C[C@@H]2OCCCC[C@@H](C)Oc3ccc(NS(=O)(=O)c4ccc(C)cc4)cc3C(=O)N([C@@H](C)CO)C[C@@H]2C)cc1,inactive
10,C[C@@H]1CN([C@H](C)CO)C(=O)Cc2cc(NC(=O)Cc3cn(C)c4ccccc34)ccc2O[C@@H]1CN(C)C(=O)Nc1cccc2ccccc12,inactive
11,COc1ccc2c3c([nH]c2c1)[C@H](CO)N(C[C@]13CCN(CC1)Cc1cc(on1)-c1ccccc1)C(=O)Nc1ccc(cc1)F,inactive
12,C[C@H](CO)N1C[C@H](C)[C@H](CN(C)C(=O)Nc2ccccc2C(F)(F)F)OCc2ccccc2-c2c(n(C)c3ccccc23)C1=O,inactive
13,Cn1c(=O)[nH]c(=O)c2c1ncn2CCNCc1ccco1,inactive
14,COc1ccc(S(=O)(=O)Nc2ccc3c(c2)CC(=O)N([C@@H](C)CO)C[C@H](C)[C@@H](CN(C)Cc2ccncc2)O3)cc1,inactive
15,C#C[C@@]1(O)[C@@H](CO)O[C@@H](n2ccc(N)nc2=O)[C@@H]1O,active
16,Cc1cc(=O)n(CNC(=O)c2ccco2)cn1,inactive
17,COc1cc(C2c3cc4c(cc3C(OC3OC5COC(c6cccs6)OC5C(O)C3O)C3COC(=O)C23)OCO4)cc(OC)c1O (centres undefined),active
18,Cc1ccc(S(=O)(=O)N2C[C@@H](O)COC[C@H]3O[C@H](CC(=O)NCc4ccc(Cl)c(Cl)c4)CC[C@@H]32)cc1,inactive
19,c1ccc(Nc2nc3c(ccc4ccccc43)s2)cc1,active
20,C[C@H](CO)N1C[C@H](C)[C@H](CN(C)Cc2ccc(Cl)c(Cl)c2)OCc2ccccc2-c2c(n(C)c3ccccc23)C1=O,active

# Reference: the antibiotic and cytotoxicity screens of Wong et al. (2023)
